These results are taken from PubChem BioAssay.

Values joined by “and” are separate entries in the source; they are usually repeats but may differ in a detail not shown here. Equal values may be shown once. More than one record can exist for a structure, and the calls need not agree. Active and inactive are the calls of the source.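 The calls were made as follows, unless noted: active = compounds that lower survival of HCT116 colon cancer cells in the luminescence readout, no numeric limit stated; inactive = the rest.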

Experiment [1] can be described thus: liver-stage malaria parasite load reduction – cell-based, known kinase inhibitor set, luminescence, hepatoma host viability (AID 624392; call rule not given here;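 also: infected cells incubated roughly two days before readout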). As to conditions: Plasmodium liver stage in hepatoma cells, luciferase luminescence, concentration not given here; liver cell % of control: measured here: host liver cell viability; parasite % of control: stronger effect = lower value.

A short description of experiment [2]: altered dexamethasone sensitivity, NF-kB reporter, cell-based, luciferase, IL-1B stimulus (AID 624486; call rule not given here;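 as to percent of negative control (+Dex): 100% = mean signal of vehicle control wells on the plate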). Conditions: IL-1B + dexamethasone, luminescence; percent of negative control (+Dex): actives lie on both sides, concentration not given here; z-score: measured here: IL-1B alone, no Dex.
A short description of experiment [3]: C. elegans survival during P. aeruginosa infection – whole organism (AID 651566; call rule not given here;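 also: tested at 14 µM; sign flipped so higher z means a lower ratio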). As to conditions: C. elegans killed by P. aeruginosa, survival ratio.
A short description of experiment [4]: pro-inflammatory signaling induction in mouse macrophages – cell-based, murine, luminescence (AID 652131; call rule not given here). As to conditions: murine macrophage pro-inflammatory reporter, stronger effect = higher value.
Experiment [5] in a line: inducers of IRF3 signaling, differentiated THP-1 – cell-based, PMA-stimulated THP-1, luminescence (AID 1053176; call rule not given here). Conditions: PMA-differentiated THP-1, IRF3 reporter luminescence; stronger effect = higher value.
A short description of experiment [6]: MELAS cybrid and Rieske KO viability enhancers – cell-based, MELAS cybrids, Rieske KO mouse fibroblasts, CellTiter-Glo, primary screen (AID 1508586;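 active = mean z-score across replicates of 1.96 or higher in either the MELAS or the Rieske mutant cell line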;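 also: z relative to plate mean and SD of compound and empty wells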). Conditions: low glucose. (Cellular ATP, detected with luciferase, serves as a proxy for viable cell number.)
Experiment [7] can be described thus: Wnt pathway potentiators raising nuclear beta-catenin – imaging, WNT3A-conditioned medium, mouse C2C12, NPC library, primary screen (AID 1117326; in the data active = nuclear beta-catenin stimulation mostly above about 4.2%, no sharp cut-off; inactive = mostly below about 10%). As to conditions: stronger effect = higher value.
The nature of experiment [8]: stimulators of insulin release from INS-1E, primary screen, cell-based, 5 mM glucose, NPC library (AID 1117329;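 active = compound raises insulin release from rat beta cells at 5 mM glucose, no numeric limit stated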). Conditions: rat INS-1E insulin secretion, at 10 µM, stronger effect = higher value.
Experiment [9] in a line: growth inhibition of GSK3B-pretreated HCT116 cells – cell-based, CellTiter-Glo, 0.2 to 20 µM (AID 1117336;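 active = compounds lowering colon cancer cell viability after pretreatment blocking the GSK3B kinase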). As to conditions: HCT116 viability after GSK3B inhibitor, at 20 µM, stronger effect = higher value.
Experiment [10] is described as follows: inhibition of endothelial tube formation, primary screen, imaging, VEGF stimulated, CD31 staining, tube area, NPC library (AID 1117340;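 active = compound that reduces growth-factor-driven endothelial tube area in a mixed cell culture, no cutoff stated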). Conditions: VEGF-stimulated ADSC/ECFC co-culture, at 10 µM, stronger effect = higher value.
A short description of experiment [11]: GLP1 release stimulators, primary, NCI-H716, NPC library (AID 1117341;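 active = compound raises GLP1 secretion from the human gut endocrine cells, with no numeric limit stated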). Conditions: NCI-H716 cells, at 10 µM, stronger effect = higher value.
A short description of experiment [12]: HCT116 colon cancer cell growth inhibition, primary screen, CellTiter-Glo luminescence, NPC library (AID 1117342). As to conditions: at 20 µM (top of the series).
A short description of experiment [13]: reduced SW480 viability measured with CellTiter-Glo, NPC library, primary (AID 1117343;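 active = compounds that lower viability of the colon cancer cells in the luminescence readout, with no numeric limit stated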). Conditions: CellTiter-Glo luminescence; at 20 µM (top of the series).
The nature of experiment [14]: NPC library primary testing for decreased DLD-1 cell viability via CellTiter-Glo (AID 1117346;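 active = compounds that lower survival of DLD-1 colon cancer cells in the luminescence readout, no cutoff given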). Conditions: DLD-1 viability, CellTiter-Glo luminescence; at 20 µM (top of the series).

Turning to `CC(C)(C)c1ccc(Oc2nccc(-c3c(-c4ccc(F)cc4)ncn3C3CCNCC3)n2)cc1`, the liver cell % of control in experiment [1] is 81.4%. Besides, the parasite % of control in [1] was 76.7% (inactive). In addition, the percent of negative control (+Dex) in experiment [2] is 106% (inactive). Besides, the z-score in experiment [2] was 0.75; in [3] it was 0.215 (inactive); in experiment [4] it was -0.618 (inactive); in experiment [6] (MELAS cybrid survival, CellTiter-Glo 48 h, stronger effect = higher value) it was -0.424 (inactive); in experiment [6] (Rieske KO mouse fibroblast survival, CellTiter-Glo 72 h), 0.0471. The fraction signal in experiment [5] is 0 (inactive).

With `O=C1CC(c2ccc(Cl)cc2)CC(=O)N1`, the nuclear beta-catenin stimulation was -1.1% (inactive) in experiment [7] (at 10 µM) and -2.3% in [7] (stimulation, at 2 µM). Moreover, in experiment [8], the insulin secretion stimulation was 1.8% (inactive). Also, the viability decrease in [9] was 2.1% (inactive). Moreover, the tube area decrease in [10] is -4.2% (active). Besides, the GLP1 secretion stimulation in experiment [11] was 3.8% (inactive). In [12], the inhibition of viability is 20.4% (inactive). The figures for the viability decrease (inhibition) in experiment [13] and in [14] were -4.9% (inactive) and 6.7% (inactive), respectively.

For `COc1ccnc2c1CCCCC2S(=O)c1nc2ccccc2[nH]1` (configuration not stated), the nuclear beta-catenin stimulation in experiment [7] (at 10 µM) was -0.3% (inactive); in experiment [7] (stimulation, at 2 µM), 3%. The insulin secretion stimulation in [8] was 1.6% (inactive). Besides, in [9], the viability decrease was -54.1% (inactive). Besides, the tube area decrease in experiment [10] is 13.2% (inactive). In [11], the GLP1 secretion stimulation was 9.2% (inactive). Further, the inhibition of viability in experiment [12] is 27.5% (inactive). The viability decrease (inhibition) in experiment [13] was 31.6% (inactive); in experiment [14], 11.3% (inactive).

Turning to `COc1ccc(C(C#N)C(C)C)cc1OC` (configuration not stated), the nuclear beta-catenin stimulation was -1.8% (inactive) in experiment [7] (at 10 µM) and 0.3% in experiment [7] (stimulation, at 2 µM). The insulin secretion stimulation in experiment [8] was 2.2% (inactive). Besides, in [9], the viability decrease was -24.5% (inactive). In addition, the tube area decrease in [10] was 9.3% (inactive). In addition, the GLP1 secretion stimulation in experiment [11] is -3.4% (inactive). Also, the inhibition of viability in [12] is 13.4% (inactive). Also, the viability decrease (inhibition) is -4.7% (active) in experiment [13] and -19.9% (inactive) in experiment [14].

As for `Cc1cc(O)c2ccccc2c1O`, the nuclear beta-catenin stimulation in experiment [7] (at 10 µM) is 53.2% (active) and 30.1% (inactive); in experiment [7] (stimulation, at 2 µM) it was 1.1% and -0.7%. Also, the insulin secretion stimulation in experiment [8] was 5% (inactive) and 0.4% (inactive). For the same molecule, in experiment [9], the viability decrease is 101% (active) and 99.2% (active). Besides, in experiment [10], the tube area decrease was 74.4% (active) and 26.8% (inactive). The GLP1 secretion stimulation in experiment [11] was -6.3% (inactive) and -0.9% (inactive). The inhibition of viability in experiment [12] was 102% (active) and 99.5% (active). The viability decrease (inhibition) was 142% (active) and 102% (active) in experiment [13]; 104% (active) and 101% (active) in [14].

For the molecule `O=C(NCCc1c[nH]c2ccccc12)c1cccnc1`, the nuclear beta-catenin stimulation in experiment [7] (at 10 µM) was 1% (inactive); in experiment [7] (stimulation, at 2 µM), 1.7%. For the same molecule, in experiment [8], the insulin secretion stimulation is -2.7% (inactive). Moreover, the viability decrease in experiment [9] is 6.55% (inactive). Further, the tube area decrease in experiment [10] was 35.9% (inactive). Moreover, the GLP1 secretion stimulation in experiment [11] was 0.6% (inactive). Further, the inhibition of viability in experiment [12] is -5.5% (inactive). The viability decrease (inhibition) in experiment [13] is 71.3% (active); in experiment [14], -0.95% (inactive).

For `CNC(=O)CN(CCN(CCN(CC(=O)[O-])CC(=O)NC)CC(=O)[O-])CC(=O)[O-].O.[Gd+3]`, the nuclear beta-catenin stimulation in [7] (at 10 µM) is 1.4% (inactive); in [7] (stimulation, at 2 µM), -0.1%. For the same molecule, the insulin secretion stimulation in [8] was 0.2% (inactive). The viability decrease in experiment [9] was 38.3% (inactive). Besides, the tube area decrease in experiment [10] is 18.9% (inactive). In [11], the GLP1 secretion stimulation was -4.4% (inactive). Moreover, in experiment [12], the inhibition of viability was 25.4% (inactive). Besides, the results for the viability decrease (inhibition) in [13] and in experiment [14] were 30.9% (inactive) and 3.8% (inactive), respectively.

For `O=[N+]([O-])c1ccc(/C=N\O)o1`, the nuclear beta-catenin stimulation is 2% (inactive) in [7] (at 10 µM) and 0.4% in [7] (stimulation, at 2 µM). Moreover, in experiment [8], the insulin secretion stimulation was -3.1% (inactive). For the same molecule, in [9], the viability decrease is 35.1% (inactive). For the same molecule, the tube area decrease in [10] is -16.1% (inactive). Further, in [11], the GLP1 secretion stimulation is 4% (inactive). For the same molecule, the inhibition of viability in experiment [12] is 8.8% (inactive). Further, the viability decrease (inhibition) in experiment [13] is 53.4% (active); in experiment [14] it was 4.47% (inactive).
